Source: PubChem (National Center for Advancing Translational Sciences (NCATS))
SNCA expr inhib: reduces expression of the alpha-synuclein gene. HEK-293 SNCA-luciferase knock-in, luminescence, 24 h. Potency, µM (series often up to 57.2 µM), inactives show at the highest dose activity change, negative = inhibition, hits mostly inhibitors. 0.17% of 140,000 active;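 further: potency means the concentration at half of the fitted maximal effect; plate controls were DMSO cells for no effect and cell-free wells for full effect; nearly all actives have a fitted effect of over 45% in size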
IP6K1 inh: inhibitors of human IP6K1. Q92551. IP6K1 kinase, ADP-Glo luminescence, 2 h; stronger effect = lower value. activity change, % (series mostly up to about 58 µM). 0.81% of 140,000 active. AID 1645851; in the data active means activity change below about -25%
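ADP-Glo luminescence measures ADP made by human IP6K1 during a 2 h RT reaction with ATP/IP6 (mix at 1.3 mM/130 uM); top library doses 57.5 and 19.1 uM final.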
SNCA viab count: counter-screen for SNCA expression inhibitors: cell viability. HEK-293-SNCA-luc viability, GF-AFC fluorescence, 24 h. Potency, µM (doses to about 57.1 µM), for the others: top-dose activity change, negative = cytotoxicity, hits mostly cytotoxic. 0.12% of 150,000 active. AID 1671193;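 further: potency means the concentration at half of the fitted maximal effect; 0% = DMSO-treated cells and -100% = medium-only wells without cells; nearly all actives have a fitted effect of over 30% in size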
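HEK-293-SNCA-luc cells (1500/well) plated 24 h, then exposed 24 h to a dilution series; GF-AFC added 30 min at 37C, fluorescence 405/540 nm; normalised to medium-only and DMSO wells, Hill fit.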
GPT2 inhibitor: inhibitors of human GPT2 alanine aminotransferase; Q8TD30; Recombinant GPT2, coupled pyruvate oxidase/HRP Amplex Red fluorescence; Potency, µM (series often up to 57.7 µM), for the others: top-dose activity change, negative = inhibition, hits mostly inhibitors; 0.25% of 100,000 active; AID 1671188; further: potency means the concentration at half of the fitted maximal effect; nearly all actives have a fitted effect of over 60% in size
Target sequence (Q8TD30 whole entry, looked up): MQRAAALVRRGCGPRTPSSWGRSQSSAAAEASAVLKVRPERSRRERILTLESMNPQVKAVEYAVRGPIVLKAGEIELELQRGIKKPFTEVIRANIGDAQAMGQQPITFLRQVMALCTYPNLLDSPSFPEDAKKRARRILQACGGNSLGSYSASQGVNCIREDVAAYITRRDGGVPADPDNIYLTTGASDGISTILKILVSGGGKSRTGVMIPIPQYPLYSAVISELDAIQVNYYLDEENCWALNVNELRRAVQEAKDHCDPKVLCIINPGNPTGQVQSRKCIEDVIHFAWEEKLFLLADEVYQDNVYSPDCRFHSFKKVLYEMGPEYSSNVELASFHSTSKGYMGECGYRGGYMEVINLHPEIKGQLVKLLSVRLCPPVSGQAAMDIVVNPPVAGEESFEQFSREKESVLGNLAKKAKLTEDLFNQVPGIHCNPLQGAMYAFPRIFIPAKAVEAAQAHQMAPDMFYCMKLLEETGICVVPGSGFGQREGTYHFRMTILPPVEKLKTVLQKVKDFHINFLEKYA
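Fluorescence read-out: pyruvate from GPT2 turnover coupled to pyruvate oxidase, HRP and Amplex Red (0.2mM ThPP, 0.2U/mL PO and HRP, 50uM Amplex final). Substrates 250uM a-KG, 2mM L-alanine; enzyme 10ng/uL; 30 min RT.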
IP6K1 conf: confirmation of human IP6K1 inhibitors; 13% of 1,200 active; shares compounds with IP6K1 inh; recombinant IP6K1 kinase, ADP-Glo luminescence, 2 h; Potency, µM (top dose mostly 49 µM), without a hit: top-dose activity change, negative = inhibition, hits mostly inhibitors; further: potency means the concentration at half of the fitted maximal effect; nearly all actives have a fitted effect of over 65% in size
Starred values were filed as active, the others as inactive; i = inactive; ? = inconclusive; · = no result shown; [ ] = dose if it differs, or a comment. This is a sample that favours compounds with a hit; in the whole collection about 1% have one here. Unless noted, the call rests on the fitted dose curve; in most records, active means well fitted curve in the direction sought with a large enough effect; inconclusive means small, poorly fitted or top-dose-only effect, or another doubt; inactive means no such curve, though single readings can be large; an effect the other way counts as inactive or inconclusive. Unless noted, on the % scale 0 is the no-effect control and ±100 the full control effect.

SMILES	SNCA expr inhib	IP6K1 inh	SNCA viab count	GPT2 inhibitor	IP6K1 conf
C[C@@H]1COC(Nc2ccc3ncnc(Nc4ccc(OCc5nccs5)c(Cl)c4)c3c2)=N1	-17%	-34*	?	2%	?
CC(C)NCC(O)c1cc(O)cc(O)c1 (configuration not stated)	-4%	0	4%	?	·
N=c1c2c(-c3ccccc3)cn(Cc3ccccc3)c2ncn1CCCO	·	·	·	·	-1%
CCN1CCN(Cc2ccc(NC(=O)c3ccc(C)c(/C=C/c4cnc5[nH]ccc5c4OC)c3)cc2C(F)(F)F)CC1	·	-39*	24µM*	1%	4.6µM*
Cc1cc(C)cc(-c2ccc(CN3CCCC3C(=O)NCc3ccc(C(F)(F)F)cc3)cc2)c1 (configuration not stated)	-1%	-5	6%	-7%	·
CNC(=O)c1cc(C)nc2onc(C3CCN(C(=O)Cc4ccc(F)cc4)C3)c12 (configuration not stated)	·	9	·	·	·
Cc1ccc(Nc2ccnc(N3CCN(C(=O)c4ccccc4C)CC3)n2)cc1	-8%	9	5%	-3%	·
CCn1c2ccccc2c2cc(CN3CCN(Cc4ccc(OC)c(OC)c4)CC3)ccc21	5%	-18	-9%	·	·
COc1cccc(C(=O)Nc2ccc3c(c2)CN(Cc2cccc(OC)c2OC)C(=O)C(C)O3)c1 (configuration not stated)	0%	2	1%	i	·
COc1ccc(-c2cc(C(=O)Oc3cccc(C)c3)c3cc(C)ccc3n2)cc1	-5%	-30*	11%	·	-15%
O=C(NCc1nc(-c2cccc(F)c2)c(-c2ccccn2)[nH]1)[C@@H]1C[C@@H](O)CN1	2%	-30*	-3%	-21%	-7%
Cc1ncc(NC(=O)c2ccc(CN3CCN(C)CC3)c(C(F)(F)F)c2)cc1Nc1nccc(-c2cccnc2)n1	·	2	-14%	i	·
CCCCNC(=O)CN1CCN(c2ncc(NC(=O)c3ccc(Cl)cc3)cc2C(=O)O)CC1	28%	-59*	12%	·	?
CCn1c(=O)c(-c2ccc(-c3cncs3)cc2Cl)cc2cnc(Nc3ccc(N4CCN(C)CC4)cc3)nc21	·	-9	-9%	i	·
CCOc1ccc2c(n1)CCN(C(=O)Cc1cccc(OC)c1)C2	48%	-26*	3%[12.5 µM]	-3%	-23%
Cc1nc(C)n(CCCNC(=O)c2cc(S(N)(=O)=O)ccc2F)n1	6%	22	2%	1%	·
Oc1ccc(NCc2ccc(OCc3ccccc3Cl)cc2)cc1	-1%	-28*	?	·	?
Cc1ccc(C(=O)NC2CCCN(c3ccc4nnc(C5CC5)n4n3)C2)cc1 (configuration not stated)	·	-5	·	·	·
O=[S+]1([O-])c2cnccc2O[C@@H](COCc2ccccc2)CN1Cc1cccc(F)c1	·	4	·	·	·
O=C1c2ccccc2-[n+]2ccc3c([nH]c4ccccc43)c21	3µM*	·	?	0.27µM*	-24%
Cc1nc(-c2ccc(Cl)cc2)n(CC(=O)Nc2cccc(C(F)(F)F)c2)c(=O)c1CCO	?	0	-25%	i	·
Cc1cccc(-c2nc3ccc(C(=O)N4CCOCC4)cc3o2)n1	-10%	-3	0%	?	·
COCCCNC(=O)c1cn2cc(-c3cccc(C#N)c3)sc2n1	-6%	13	1%	-16%	·
CN(C)c1cccc(C(=O)N2CCCN(c3cc(-c4ccc(F)cc4)[nH]n3)CC2)c1	155%	20	-3%	2%	·
CCN(CC)S(=O)(=O)c1ccc2c(c1)N(CC(=O)N1CCN(c3cccc(C(F)(F)F)c3)CC1)C(=O)CO2	-12%	-25*	-19%	·	-2%
Cc1ccc(OCC(=O)Nc2ccccc2OCc2cc(=O)n3ccccc3n2)cc1C	29%	-27*	10%	·	-4%
Cc1ccc2c(c1)C(c1ccc(F)cc1)N(C(=O)c1cccc(C(F)(F)F)c1)CC(=O)N2 (configuration not stated)	?	-26*	-28%	·	?
CN1CCN(c2cc(=O)c3ccnc(N4CCOCC4)c3o2)CC1	10%[87.6 µM]	-16	5%[87.6 µM]	2%[88.5 µM]	·
CN(C)c1ccc(/C=C2\C(=O)Nc3ccccc32)cc1	0%	·	-28%	?	·
COc1ccccc1-c1ccc(CN2CCC(NC(=O)c3ccccc3Cl)C2)cc1 (configuration not stated)	·	14	·	·	·
